Data on 5 compounds can be found in PubChem BioAssay.

Records with an inconclusive call do not appear. Calls of active or inactive are those of the source.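 Rule for the calls, unless noted: active = inhibition above 54%, about 3 SD of non-fluorescent compounds; inactive = the rest.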

Test [1] can be described thus: rapamycin-like changes in RPL19A-GFP expression – cell-based, S. cerevisiae, multiplex flow cytometry, primary screen (AID 1862; in the data active = percent of DMSO control GFP below about 86%;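 note: lower values mimic rapamycin by blocking the RPL19A rise seen in DMSO cells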). Particulars: S. cerevisiae RPL19A-GFP strain, flow cytometry fluorescence, 3 h; at 10 µM; stronger effect = lower value.
Test [2] is described as follows: TOR pathway GLN3 branch reporter MEP2-GFP changes – S. cerevisiae, multiplex flow cytometry, primary screen (AID 1867;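 active = GFP response, as percent of the DMSO control, above the screen-wide mean plus 3 SD, about 139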;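 note: median GFP channel fluorescence of barcode-gated MEP2-GFP cells measured by flow cytometry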). To be noted: S. cerevisiae MEP2-GFP strain, 3 h, at 10 µM, stronger effect = higher value, 100% means same as DMSO wells.
Test [3] can be described thus: TOR pathway RTG branch CIT2 reporter changes – S. cerevisiae, GFP fusion, multiplex flow cytometry, primary screen (AID 1870;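 active = percent response above a set limit, the screen-wide mean plus 3 SD, cut at about 130% in these data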;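 note: barcoded CIT2-GFP strain pooled with four other GFP strains with rapamycin as positive control; median GFP fluorescence per well over plate mean of DMSO wells so 100% = DMSO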). Particulars: S. cerevisiae CIT2-GFP expression, 3 h, at 10 µM, stronger effect = higher value. (In flow cytometry, cells or beads pass a laser one at a time.)
Test [4] is described as follows: TOR pathway LAP4-GFP level changes – S. cerevisiae, multiplex flow cytometry, primary screen (AID 1873;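 active = GFP signal, as percent of the solvent control, above the screen mean plus 3 SD, about 149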). To be noted: S. cerevisiae LAP4-GFP expression, 3 h, at 10 µM, stronger effect = higher value.
Test [5] in a line: yeast AGP1-GFP level changes, GLN3 branch – cell-based, multiplex flow cytometry, S. cerevisiae, primary screen (AID 1887;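 active = GFP signal above the screen-wide mean plus 3 SD, that is over about 124.5% of the solvent control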;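 note: AGP1-GFP fusion strain of S. cerevisiae within a five-strain barcoded multiplex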). To be noted: 3 h, at 10 µM, stronger effect = higher value.
The nature of test [6]: reduced mouse 2C T cell binding to pMHC/ICAM-1 vesicles – MLPCN validation set, flow cytometry, LFA-1/ICAM-1 modulator project, pilot screen (AID 2523;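 active = response below a set limit, under 55% cells CD8-positive and vesicle-bound, and CD8 cells' 90th-percentile brightness under 279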;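 for vesicle binding response: mean PE anti-B7-1 fluorescence of CD8+ cells relative to row control; 100% = QL9-loaded vesicles with DMSO vehicle in the same plate row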). Particulars: 2C mouse CD8+ T cells, at 7 µM, stronger effect = lower value; double positive events: measured here: CD8+/vesicle+ event percentage.
Test [7] addresses Integrin beta-1 (Homo sapiens) + Integrin alpha-4 (Homo sapiens) (UniProt P13612+P05556). The test can be described thus: alpha4beta1 integrin LIBS antibody binding reduction – U937 cells, HUTS-21 mAb, flow cytometry, validation set, VLA-4 allosteric modulator project, pilot screen (AID 2674;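 active = inhibition above 50%, about 3 SD of the validation set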;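 note: antibody binding induced by the VLA-4 ligand LDV present at three times its Kd; 0% = LDV ligand with antibody and no compound and 100% = antibody without LDV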). To be noted: HUTS-21 LIBS mAb binding, at 6.7 µM, stronger effect = higher value, binding induced by LDV ligand.

Test [8] is described as follows: calorie-restriction mimetic ROS inhibitors, yeast – validation compound set, pilot screen (AID 2706;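 active = superoxide response below 65% of plate, a cut near 3 SD across the whole screen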;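 note: yeast exposed to compound for one week at 30 degrees C before staining; 100% = mean of all compound wells on the same plate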). To be noted: S. cerevisiae aging, superoxide DHE fluorescence; at 10 µM; stronger effect = lower value.
Test [9] addresses Beta-adrenergic receptor kinase 1 (Homo sapiens) (UniProt P25098). The test can be described thus: GRK2 binders displacing RNA aptamer, biochemical, validation, human GRK2, bead flow cytometry (AID 488806;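 active = aptamer binding inhibition above 30%, about 3 SD of noise from non-fluorescent compounds; inactive = inhibition at or below 30%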). To be noted: bead-bound GRK2, FAM-aptamer displacement, at 10 µM, stronger effect = higher value.
Test [10] deals with Beta-2 adrenergic receptor (Homo sapiens) (UniProt P07550). The experiment in a line: agonist-induced loss of surface beta2AR – cell-based, FAP fluorogen, flow cytometry, validation set, pilot screen (AID 504459;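 active = percent response above 42, roughly 3 SD of non-fluorescent test compounds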;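 note: agonist-driven loss of surface beta2AR via internalization measured by FAP dye flow cytometry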). To be noted: Am2.2-beta2AR cells, at 10 µM, stronger effect = higher value.
The target in test [11] is AP-2 complex subunit beta (Homo sapiens) (UniProt P63010). The test can be described thus: beta-arrestin/AP2 interaction blockers – biochemical, validation set, GST-AP2 beads, flow cytometry, pilot screen (AID 504541).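 Note: AP2 carries R879A mutation and is captured from E. coli lysate; bead-bound FITC arrestin peptide fluorescence measuring arrestin peptide binding to AP2; 0% = DMSO wells and 100% = excess unlabeled arrestin peptide control.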 To be noted: FITC arrestin peptide, at 10 µM, stronger effect = higher value, AP2 beta2 appendage fragment, R879A mutant.
Test [12] is described as follows: cytosolic pH regulators acting via V-ATPase – S. cerevisiae, pHLuorin, HTS validation (AID 504600; in the data active = response above about 15%;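 note: plate controls were DMSO for no effect and reference compound for full effect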). To be noted: V-ATPase proton transport, at 10 µM, stronger effect = higher value.
Test [13] relates to anti-desmoglein-3 scFv antibody binding to human DSG3. The test can be described thus: blockers of pathogenic pemphigus antibody–desmoglein-3 binding – biochemical, validation compound set, bead-based, flow cytometry, pilot screen (AID 588368;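 active = binding below the plate cutoff, the plate median minus 3 SD, with a reading above zero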;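 note: signal is the median channel fluorescence of bead-bound GFP antibody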). To be noted: Protein G beads, DSG3-Fc, scFv-GFP binding, at 10 µM, stronger effect = lower value.
A short description of test [14]: Nile Red efflux blockade in pump-expressing yeast – validation compound set, multiplex, phenotypic, pilot screen (AID 588506;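 active = efflux inhibition above 0.42, the validation set average plus 4 SD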;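 note: Nile Red retained in cells so higher fluorescence means more efflux inhibition; 0 = negative control wells and 1 = enniatin B 25 µM full block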). Particulars: S. cerevisiae pump-expressing triplex, Nile Red efflux flow cytometry; at 10 µM; stronger effect = higher value; the pumps come from Candida albicans.
The target in test [15] is ATP-binding cassette sub-family B member 6 (Homo sapiens) (UniProt Q9NP58). The experiment in a line: blockers of ABCB6-driven porphyrin uptake – K562-ABCB6 cells, flow cytometry, validation set, pilot screen (AID 588550;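 active = inhibition above the screen-wide mean plus 3 SD, about 51%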;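 note: 0% = DMSO wells and 100% = benzethonium chloride 70 µM positive control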). Particulars: K562-ABCB6 porphyrin accumulation, 1 h, at 10 µM, stronger effect = higher value.
Test [16] can be described thus: AML differentiation inducers, ER-HoxA9 marrow cells – cell-based, GFP/MAC1 double positive, flow cytometry, validation set, primary screen (AID 588685;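 active = differentiation response of at least 50%, scaled between solvent and reference control, from cells with both markers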;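 note: compound exposure lasts four days before antibody staining and flow analysis; 0% = DMSO wells and 100% = 5 µM fulvestrant positive control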). Particulars: stronger effect = higher value, normalized: vehicle 0, fulvestrant 100.

Integrin beta-1 (Homo sapiens) + Integrin alpha-4 (Homo sapiens), sequence (P05556 whole entry, looked up): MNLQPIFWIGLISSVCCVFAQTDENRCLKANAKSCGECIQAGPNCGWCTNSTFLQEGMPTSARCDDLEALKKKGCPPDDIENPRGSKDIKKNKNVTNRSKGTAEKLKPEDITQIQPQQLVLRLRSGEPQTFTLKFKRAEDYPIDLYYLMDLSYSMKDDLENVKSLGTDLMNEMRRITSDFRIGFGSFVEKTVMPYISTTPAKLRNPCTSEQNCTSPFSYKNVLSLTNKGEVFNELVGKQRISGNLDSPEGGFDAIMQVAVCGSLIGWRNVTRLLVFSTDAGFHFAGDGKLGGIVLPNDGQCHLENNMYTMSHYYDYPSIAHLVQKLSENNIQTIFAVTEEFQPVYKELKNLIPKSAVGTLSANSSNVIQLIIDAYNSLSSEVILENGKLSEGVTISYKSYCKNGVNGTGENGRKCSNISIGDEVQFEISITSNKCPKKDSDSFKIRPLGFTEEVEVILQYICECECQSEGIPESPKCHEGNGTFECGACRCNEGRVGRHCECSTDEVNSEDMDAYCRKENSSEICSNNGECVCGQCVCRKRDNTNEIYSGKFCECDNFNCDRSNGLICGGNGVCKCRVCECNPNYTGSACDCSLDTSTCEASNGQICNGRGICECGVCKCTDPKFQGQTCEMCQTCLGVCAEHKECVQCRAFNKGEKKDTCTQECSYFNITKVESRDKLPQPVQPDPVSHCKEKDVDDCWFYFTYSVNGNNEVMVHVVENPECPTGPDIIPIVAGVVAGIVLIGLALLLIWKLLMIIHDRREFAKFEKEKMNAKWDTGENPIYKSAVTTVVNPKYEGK
Integrin beta-1 (Homo sapiens) + Integrin alpha-4 (Homo sapiens), sequence (P13612 whole entry, looked up): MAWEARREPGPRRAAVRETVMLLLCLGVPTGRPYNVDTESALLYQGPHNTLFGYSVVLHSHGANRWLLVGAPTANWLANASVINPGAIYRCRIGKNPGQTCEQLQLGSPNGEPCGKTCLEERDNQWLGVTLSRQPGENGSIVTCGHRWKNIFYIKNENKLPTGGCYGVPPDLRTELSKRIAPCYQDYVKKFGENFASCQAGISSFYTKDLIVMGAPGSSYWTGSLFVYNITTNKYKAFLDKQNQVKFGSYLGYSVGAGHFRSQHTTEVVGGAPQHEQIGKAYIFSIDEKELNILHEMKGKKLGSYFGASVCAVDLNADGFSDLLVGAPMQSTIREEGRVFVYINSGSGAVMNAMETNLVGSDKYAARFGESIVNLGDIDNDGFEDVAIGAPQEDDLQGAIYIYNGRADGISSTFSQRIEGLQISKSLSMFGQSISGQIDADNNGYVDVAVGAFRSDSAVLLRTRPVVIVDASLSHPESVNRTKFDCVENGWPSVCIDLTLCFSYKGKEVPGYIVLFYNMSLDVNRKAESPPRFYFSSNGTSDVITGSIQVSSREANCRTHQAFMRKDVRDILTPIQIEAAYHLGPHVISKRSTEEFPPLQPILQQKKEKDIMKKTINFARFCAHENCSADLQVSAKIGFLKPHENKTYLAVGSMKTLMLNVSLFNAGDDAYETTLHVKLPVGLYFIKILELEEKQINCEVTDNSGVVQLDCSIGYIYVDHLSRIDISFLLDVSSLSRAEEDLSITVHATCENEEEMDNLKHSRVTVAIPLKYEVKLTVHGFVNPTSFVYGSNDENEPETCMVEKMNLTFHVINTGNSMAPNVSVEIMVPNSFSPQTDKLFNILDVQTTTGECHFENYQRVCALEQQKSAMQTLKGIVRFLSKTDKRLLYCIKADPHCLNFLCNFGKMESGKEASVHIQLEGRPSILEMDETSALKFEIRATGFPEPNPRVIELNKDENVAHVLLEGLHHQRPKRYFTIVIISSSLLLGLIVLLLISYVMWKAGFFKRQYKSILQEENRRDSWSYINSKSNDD
Beta-adrenergic receptor kinase 1 (Homo sapiens), sequence (P25098 whole entry, looked up): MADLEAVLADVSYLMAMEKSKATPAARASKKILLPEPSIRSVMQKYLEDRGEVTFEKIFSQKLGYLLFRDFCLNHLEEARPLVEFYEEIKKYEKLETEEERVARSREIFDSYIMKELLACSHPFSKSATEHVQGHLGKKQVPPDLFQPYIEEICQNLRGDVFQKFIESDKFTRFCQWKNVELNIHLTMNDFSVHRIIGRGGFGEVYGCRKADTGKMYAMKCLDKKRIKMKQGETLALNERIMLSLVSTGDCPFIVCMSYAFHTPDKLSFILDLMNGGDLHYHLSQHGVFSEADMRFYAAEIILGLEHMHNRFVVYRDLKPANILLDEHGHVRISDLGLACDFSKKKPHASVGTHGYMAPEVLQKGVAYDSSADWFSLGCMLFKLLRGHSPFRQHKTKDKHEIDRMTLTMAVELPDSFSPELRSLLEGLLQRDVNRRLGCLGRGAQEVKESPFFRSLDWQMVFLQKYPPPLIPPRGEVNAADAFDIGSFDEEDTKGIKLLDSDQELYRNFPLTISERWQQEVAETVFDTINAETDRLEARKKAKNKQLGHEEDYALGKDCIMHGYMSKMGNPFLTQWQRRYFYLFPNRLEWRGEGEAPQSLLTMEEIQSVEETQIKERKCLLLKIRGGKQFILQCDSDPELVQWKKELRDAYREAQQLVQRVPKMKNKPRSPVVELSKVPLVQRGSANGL
Beta-2 adrenergic receptor (Homo sapiens), sequence (P07550 whole entry, looked up): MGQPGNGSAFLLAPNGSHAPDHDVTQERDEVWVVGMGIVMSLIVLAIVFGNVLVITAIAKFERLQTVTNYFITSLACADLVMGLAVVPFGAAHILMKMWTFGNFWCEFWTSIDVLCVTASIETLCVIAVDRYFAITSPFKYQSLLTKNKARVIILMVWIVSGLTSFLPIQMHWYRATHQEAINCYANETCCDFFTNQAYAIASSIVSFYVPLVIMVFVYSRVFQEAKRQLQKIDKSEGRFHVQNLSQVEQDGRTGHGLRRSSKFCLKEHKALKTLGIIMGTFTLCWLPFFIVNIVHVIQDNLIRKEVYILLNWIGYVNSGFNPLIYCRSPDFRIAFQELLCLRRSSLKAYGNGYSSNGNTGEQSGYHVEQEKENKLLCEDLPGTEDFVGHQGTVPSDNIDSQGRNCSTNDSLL
ATP-binding cassette sub-family B member 6 (Homo sapiens), sequence (Q9NP58 whole entry, looked up): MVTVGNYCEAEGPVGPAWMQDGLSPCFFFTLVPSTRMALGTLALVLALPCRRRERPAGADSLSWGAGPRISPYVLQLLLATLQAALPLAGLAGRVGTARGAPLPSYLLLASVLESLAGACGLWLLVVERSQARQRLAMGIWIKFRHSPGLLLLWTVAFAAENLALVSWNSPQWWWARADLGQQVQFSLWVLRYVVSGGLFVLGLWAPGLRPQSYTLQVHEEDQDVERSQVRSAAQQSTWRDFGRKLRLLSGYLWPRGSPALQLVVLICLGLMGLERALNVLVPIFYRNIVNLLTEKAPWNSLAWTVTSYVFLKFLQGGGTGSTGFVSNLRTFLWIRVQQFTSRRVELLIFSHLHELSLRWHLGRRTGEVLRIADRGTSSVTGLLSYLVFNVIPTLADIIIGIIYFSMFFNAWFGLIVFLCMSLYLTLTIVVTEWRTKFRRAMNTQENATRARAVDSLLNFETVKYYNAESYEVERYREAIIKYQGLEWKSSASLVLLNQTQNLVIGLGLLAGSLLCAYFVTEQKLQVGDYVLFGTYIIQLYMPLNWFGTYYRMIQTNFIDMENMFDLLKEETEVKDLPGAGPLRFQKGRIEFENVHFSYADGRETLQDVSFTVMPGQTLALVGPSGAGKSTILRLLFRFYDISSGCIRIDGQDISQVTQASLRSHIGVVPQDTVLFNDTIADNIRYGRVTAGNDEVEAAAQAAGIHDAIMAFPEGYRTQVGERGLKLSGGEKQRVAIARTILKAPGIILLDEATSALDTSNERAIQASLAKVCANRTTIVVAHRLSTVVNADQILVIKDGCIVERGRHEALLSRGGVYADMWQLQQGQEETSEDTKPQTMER
AP-2 complex subunit beta (Homo sapiens), sequence (P63010 whole entry, looked up, the tested form may be a part, one chain of several): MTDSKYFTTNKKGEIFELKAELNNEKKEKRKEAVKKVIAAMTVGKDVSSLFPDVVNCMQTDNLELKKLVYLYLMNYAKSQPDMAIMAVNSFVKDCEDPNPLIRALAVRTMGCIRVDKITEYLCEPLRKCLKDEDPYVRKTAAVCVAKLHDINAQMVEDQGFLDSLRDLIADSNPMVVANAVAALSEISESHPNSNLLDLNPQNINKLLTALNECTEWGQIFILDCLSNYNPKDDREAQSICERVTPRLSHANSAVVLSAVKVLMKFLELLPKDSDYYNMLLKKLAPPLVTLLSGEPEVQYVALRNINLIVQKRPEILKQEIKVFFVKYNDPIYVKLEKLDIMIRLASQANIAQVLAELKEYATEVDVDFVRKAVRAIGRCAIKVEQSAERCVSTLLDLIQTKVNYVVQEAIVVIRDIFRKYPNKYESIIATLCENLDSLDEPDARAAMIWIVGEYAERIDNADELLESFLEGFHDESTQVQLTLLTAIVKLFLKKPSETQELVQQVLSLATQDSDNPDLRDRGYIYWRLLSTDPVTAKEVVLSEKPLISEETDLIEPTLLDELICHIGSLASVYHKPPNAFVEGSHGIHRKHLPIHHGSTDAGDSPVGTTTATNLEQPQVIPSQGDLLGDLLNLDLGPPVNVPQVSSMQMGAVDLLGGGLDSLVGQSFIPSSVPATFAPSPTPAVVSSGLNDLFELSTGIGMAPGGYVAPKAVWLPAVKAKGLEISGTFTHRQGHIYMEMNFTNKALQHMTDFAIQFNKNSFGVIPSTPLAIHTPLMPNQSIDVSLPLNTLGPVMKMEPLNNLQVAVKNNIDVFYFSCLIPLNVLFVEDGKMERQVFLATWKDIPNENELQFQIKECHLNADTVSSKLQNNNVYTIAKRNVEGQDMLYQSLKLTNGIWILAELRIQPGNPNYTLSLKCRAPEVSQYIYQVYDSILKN

For the compound `CC(C)CCn1c(N2CCc3ccccc3C2)nc2c1c(=O)[nH]c(=O)n2C`, in test [1], the percent of DMSO control GFP is 92.6% (inactive). Further, the GFP response vs DMSO was 128% (inactive) in [2] and 83.1% (inactive) in test [4]. For the same compound, the percent response of DMSO control in test [3] was 108% (inactive). Besides, the GFP response, % of DMSO in [5] is 83.3% (inactive). The double positive events in [6] was determined as 54.4%. For the same compound, the vesicle binding response in test [6] was 184% (inactive). Further, the figures for the inhibition in [7], in test [11] and in [15] were -6.15% (inactive), 2.58% (inactive) and 12% (inactive), respectively. The superoxide response (% of plate) in [8] is 98% (inactive). In addition, the aptamer binding inhibition in test [9] is -2% (inactive). Also, the response in test [10] is -18.6% (inactive); in test [12], 2.15% (inactive). The binding (% of control) in test [13] is 104% (inactive). Further, in test [14], the efflux inhibition (fraction of control) was -0.24 (inactive). Further, in [16], the differentiation response is -4.91% (inactive).
Turning to `COc1cc(C(=O)NCCc2c[nH]c3ccccc23)ccc1OCc1c(C)noc1C`, in test [1], the percent of DMSO control GFP is 96.7% (inactive). For the same compound, the values for the GFP response vs DMSO in [2] and in [4] were 106% (inactive) and 120% (inactive), respectively. In addition, in test [3], the percent response of DMSO control is 98.6% (inactive). The GFP response, % of DMSO in [5] was 93.5% (inactive). This compound had a double positive events in test [6] of 56%. Further, in [6], the vesicle binding response was 295% (inactive). Also, the inhibition (usually the relative decrease from the control value, in per cent) is -15.4% (inactive) in test [7], -0.24% (inactive) in test [11] and 3% (inactive) in test [15]. Besides, the superoxide response (% of plate) in test [8] was 110% (inactive). For the same compound, the aptamer binding inhibition in test [9] was 0% (inactive). For the same compound, the response in test [10] is 6.37% (inactive); in test [12], 1.87% (inactive). Besides, the binding (% of control) in test [13] is 107% (inactive). In addition, the efflux inhibition (fraction of control) in [14] is -0.03 (inactive). For the same compound, the differentiation response in test [16] is 10.4% (inactive).
As for `CC(NC(=O)c1cccnc1)C(=O)O` (stereo not given), the percent of DMSO control GFP in test [1] was 105% (inactive). Further, the values for the GFP response vs DMSO in test [2] and in [4] were 98.5% (inactive) and 78.6% (inactive), respectively. In addition, the percent response of DMSO control in [3] is 114% (inactive). Moreover, in test [5], the GFP response, % of DMSO is 90.5% (inactive). The same compound gave a double positive events in test [6] of 53.1%. Also, the vesicle binding response in test [6] is 54.6% (active). Besides, the inhibition in [7] was -5.89% (inactive); in [11], 0.46% (inactive); in test [15], 8% (inactive). In addition, in test [8], the superoxide response (% of plate) was 94.6% (inactive). For the same compound, in test [9], the aptamer binding inhibition was 4% (inactive). In addition, the figures for the response in [10] and in [12] were -9.77% (inactive) and -5.71% (inactive), respectively. In addition, the binding (% of control) in [13] is 99.1% (inactive). The efflux inhibition (fraction of control) in [14] was -0.1 (inactive). The differentiation response in test [16] is -7.2% (inactive).
Consider `C[C@H](NC(=O)C1(c2ccccc2)CCN(C(=O)[C@H]2CSCN2C(=O)OC(C)(C)C)CC1)C(=O)O`, for which, in test [1], the percent of DMSO control GFP was 105% (inactive). Moreover, the GFP response vs DMSO in test [2] is 103% (inactive); in [4] it was 110% (inactive). The percent response of DMSO control in test [3] was 99.6% (inactive). Moreover, in [5], the GFP response, % of DMSO is 117% (inactive). The compound also showed a double positive events in test [6] of 62%. In [6], the vesicle binding response was 161% (inactive). For the same compound, the inhibition in test [7] was 17.6% (inactive); in test [11], -3.02% (inactive); in [15], 1% (inactive). Also, in test [8], the superoxide response (% of plate) was 95.1% (inactive). In [9], the aptamer binding inhibition was 6% (inactive). Also, the response was -18.9% (inactive) in test [10] and -2.91% (inactive) in [12]. In addition, the binding (% of control) in test [13] was 103% (inactive). Besides, in [14], the efflux inhibition (fraction of control) was -0.09 (inactive). The differentiation response in test [16] is -1.05% (inactive).
`Cn1cc(CN2CCC(C(=O)N3CCCCC3)CC2)c(-c2ccccc2F)n1`: the percent of DMSO control GFP in test [1] is 95.9% (inactive). The GFP response vs DMSO was 137% (inactive) in test [2] and 85.8% (inactive) in test [4]. Further, the percent response of DMSO control in [3] is 104% (inactive). Further, in test [5], the GFP response, % of DMSO is 94.2% (inactive). In test [6], this compound displayed a double positive events of 63.2%. For the same compound, the vesicle binding response in test [6] is 131% (inactive). Further, the inhibition is 5.49% (inactive) in test [7], 0.65% (inactive) in [11] and 16% (inactive) in [15]. Also, the superoxide response (% of plate) in test [8] was 92.8% (inactive). The aptamer binding inhibition in test [9] is 4% (inactive). For the same compound, the figures for the response in test [10] and in [12] were -5.43% (inactive) and -1.21% (inactive), respectively. Moreover, in test [13], the binding (% of control) was 104% (inactive). Moreover, the efflux inhibition (fraction of control) in [14] is -0.02 (inactive). In [16], the differentiation response is 0% (inactive).
